# Measured values as given in PubChem BioAssay (NCATS).
# Inconclusive results are not listed. Where a call stands in place of a potency, no number is given. The source made the active and inactive calls. The call rests on the fitted dose curve; in most records, active means well fitted cell-killing curve with a large enough effect; inconclusive means small, poorly fitted or top-dose-only effect, or effect the other way; inactive means flat fitted curve, though single readings scatter.
# Test system: CAOV3
# Assay: Primary qHTS to identify gynecologic anti-cancer compounds using libraries of approved drugs and bioactive compounds (AID 1345084); further: nearly all actives have a fitted effect of over 55% in size
# Conditions: Gynecologic cancer cell panel viability, ATPlite luminescence, 48 h; series mostly up to 57.5 µM
# Excerpt: National Center for Advancing Translational Sciences [NCATS] Assay Overview: Chemotherapeutic drug responses vary from cancer to cancer and from patient to patient. These variations could be caused by a number of factors including patient genomic background, tumor mutations, tumor heterogeneity, and aspects of drug treatment. Chemotherapeutic drug resistance is also a common issue and can lead to ineffective treatment and patient death. Here we have profiled the cell killing effects of thousands of compounds to characterize the responses in three gynecological cancers, identify cancer-selective compounds, and understand the diversity of responses to these compounds from pan-cancer suppressors to single cell line selective compounds. In this assay, we screened a 7,914 compound drug library that included approved drug and bioactive compounds in six ovarian, three cervical, and […] placental cancer cell lines using the ATPlite assay for cell viability. […] The cervical cancer cell lines included HeLa, Ca Ski, and C-33 A. The placental cancer cell lines included JEG-3. HEK 293T cells were used as the control cell line to determine the selectivity index. ATPlite is a luminescence based assay reliant on the conversion of a luciferase substrate to light in the presence of ATP. As a cytotoxic compound will suppress growth and decrease the number of cells, the concentration of ATP will decrease, and less light signal will be detected in the well.
# Assay Protocol Summary: 1,000 cells in 4 uL of media were dispensed into white, solid bottom 1536-well plates using a Multidrop Combi (Thermo Scientific). The Assay plates were incubated for 16 hours at 37 C with 5% CO2 in assay plates, followed by the addition of 23 nL of DMSO or drug dissolved in DMSO. Each compound was assayed in five concentrations (0.092, 0.46, 2.3, 11.5, and 57.5 uM), using the automated Wako 1536 Pin Tool workstation and incubated at 37 C with 5% CO2 48 hours. 4 uL of ATPlite, the ATP monitoring reagent, was then added to the each well of the assay plates using the Multidrop Combi reagent dispenser followed by incubation for 15 minutes at room temperature. The resulting luminescence was measured using the ViewLux plate reader.
# Potency means the concentration at half of the fitted maximal effect.
row,Compound,Potency
1,COc1cc2ncnc(-n3nc(-c4ccccn4)nc3N)c2cc1OC,inactive
2,CCCCC1C(=O)N(c2ccccc2)N(c2ccccc2)C1=O,inactive
3,CCN(CC)CCNC(=O)c1ccc(N)cc1,inactive
4,Cc1c(NC(=O)c2ccc(C(C)(C)C)cc2)cccc1-c1cn(C)c(=O)c(Nc2ccc(C(=O)N3CCOCC3)cc2)n1,inactive
5,CC(C)OC(=O)C(C)(C)Oc1ccc(C(=O)c2ccc(Cl)cc2)cc1,inactive
6,NC(=O)c1cccc(-c2cc(Nc3ccc(OC(F)(F)F)cc3)ncn2)c1,inactive
7,Cc1ccc(Nc2cc(-c3cccc(N4C(=O)c5ccccc5C4=O)c3)ncn2)cc1NS(C)(=O)=O,inactive
8,Clc1ccc(Cn2c(CN3CCCC3)nc3ccccc32)cc1,inactive
9,CCCNC(=O)NS(=O)(=O)c1ccc(Cl)cc1,inactive
10,CCN(CC)C(=O)c1ccc(O)c(OC)c1,inactive
11,CN(C)c1cc(NC(=O)CNC(C)(C)C)c(O)c2c1C[C@@H]1C[C@H]3[C@H](N(C)C)C(=O)C(C(N)=O)=C(O)[C@@]3(O)C(=O)C1=C2O,inactive
12,COc1ccc(Cc2ccc(NC(N)=O)cc2)cc1-c1cccc(Cl)c1,inactive
13,CC(=O)Oc1cc2c(s1)CCN(C(C(=O)C1CC1)c1ccccc1F)C2 (stereo not given),inactive
14,COc1ccc2c(Oc3ccc(NC(=O)c4c(C)n(CC(C)(C)O)n(-c5ccccc5)c4=O)cc3F)ccnc2c1,inactive
15,CCN1CCC[C@H]1CNC(=O)c1cc(S(N)(=O)=O)ccc1OC,inactive
16,CC(C)C(=O)Nc1ncc(-c2cc(C(F)F)nn2-c2c(Cl)cccc2Cl)s1,inactive
17,O=C(O)Cc1cccc2ccccc12,inactive
18,O=C(Nc1cccc(Br)c1)c1cccc(S(=O)(=O)N2CCCCCC2)c1,inactive
19,COc1ccc2c(Oc3ccc(NC(=O)c4c(C)n(CC(C)(C)O)n(-c5ccccc5)c4=O)nc3)ccnc2c1,inactive
20,NCCS,inactive

row,Compound,Potency
1,CC(C)C(=O)Oc1ccc(CO)cc1[C@H](CCN(C(C)C)C(C)C)c1ccccc1,inactive
2,NC(N)=Nc1nc(CSCC/C(N)=N/S(N)(=O)=O)cs1,inactive
3,O=C(CCN1CCN(C(=O)OCc2cc(Cl)cc(Cl)c2)CC1)c1ccc2[nH]c(=O)oc2c1,inactive
4,CNC(=O)c1ccc2cc(C3(O)CCn4cncc43)ccc2c1 (stereo not given),inactive
5,CO[C@H]1C=CO[C@@]2(C)Oc3c(C)c(O)c4c(O)c(c5c(c4c3C2=O)NC2(CCN(CC(C)C)CC2)N=5)=NC(=O)C(C)=CC=C[C@H](C)[C@H](O)[C@@H](C)[C@@H](O)[C@@H](C)[C@H](OC(C)=O)[C@H]1C,inactive
6,CN1C[C@H]2c3ccccc3Oc3ccc(Cl)cc3[C@@H]2C1,inactive
7,CC(C)NCC(O)COc1cccc2[nH]ccc12 (stereo not given),inactive
8,CCn1cc(C(=O)O)c(=O)c2ccc(C)nc21,inactive
9,O=C(O)c1cc(-c2ccccc2)nc2ccccc12,inactive
10,CC(C)(C)OC(=O)N[C@H]1CCCCCC=C[C@@H]2C[C@@]2(C(=O)NS(=O)(=O)C2CC2)NC(=O)[C@@H]2C[C@@H](OC(=O)N3Cc4cccc(F)c4C3)CN2C1=O,inactive
11,CCN(CC)CCOC(=O)c1ccc(N)cc1,inactive
12,COCCOc1nc(-c2ccc(Cl)c(Cl)c2)n(-c2ccc(NC(=O)CCl)cc2)n1,28.2 µM (active)
13,CC(C)(C)c1ccc(C(O)CCCN2CCC(C(O)(c3ccccc3)c3ccccc3)CC2)cc1 (stereo not given),inactive
14,CC1CCC(C(=O)N(c2cc(C#CC(C)(C)C)sc2C(=O)O)C2CCC(O)CC2)CC1 (stereo not given),inactive
15,OC[C@@H](O)[C@H](O)[C@H](O)[C@@H](O)CO,inactive
16,CC(=O)N[C@@H](CS)C(=O)O,inactive
17,COc1ccc2cccc(CCNC(C)=O)c2c1,inactive
18,CC1(C)CCC(CN2CCN(c3ccc(C(=O)NS(=O)(=O)c4ccc(NCC5CCOCC5)c([N+](=O)[O-])c4)c(Oc4cnc5[nH]ccc5c4)c3)CC2)=C(c2ccc(Cl)cc2)C1,inactive
19,CCn1c(C(=O)N(C2CC2)C2CC2)cc2c3c(ncn3C)c(Nc3cc(C)n(C)n3)nc21,inactive
20,C[N+](C)(C)CCCCCC[N+](C)(C)C,inactive
